Inconclusive results are not listed. Calls of active or inactive are those of the source. The call rests on the fitted dose curve; in most records, active means well fitted curve in the direction sought with a large enough effect; inconclusive means small, poorly fitted or top-dose-only effect, or another doubt; inactive means no such curve, though single readings can be large; an effect the other way counts as inactive or inconclusive. Square brackets hold non-standard residues; d marks the D form. Peptide text beside a SMILES is read from it. ξ: configuration not given here. dPhe(4-Cl) = N[C@H](Cc1ccc(Cl)cc1)C(=O)O; d2Nal = N[C@H](Cc1ccc2ccccc2c1)C(=O)O; ξPhe(βξ-Me) = CC(c1ccccc1)C(N)C(=O)O; dCit = NC(=O)NCCC[C@@H](N)C(=O)O; d3Pal = N[C@H](Cc1cccnc1)C(=O)O; GABA = NCCCC(=O)O
How the values were obtained:
[1] = molecular target: Cellular tumor antigen p53 (Homo sapiens) (UniProt P04637); assay: Primary qHTS for small molecule compounds that upregulate eGFP-tagged delta133p53alpha (in N-terminal) cells. (AID 2060322); settings: NCI-H358 eGFP-delta133p53alpha fluorescence, 24 h; activation: hits give high values;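 further: 0% = DMSO vehicle and 100% = reference activator; nearly all actives have a fitted effect of over 75% in size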
Outline: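 NCI-H358 cells pre-induced 24 h with 10 ng/ml doxycycline to express N-terminal eGFP-delta133p53alpha, then dosed 24 h at 37C without doxycycline; fixed, Hoechst-stained, GFP intensity by laser scanning cytometry, normalized to DMSO (0%) and 57.5 uM 5-azacytidine (100%).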

[2] = molecular target: Aldehyde dehydrogenase, mitochondrial (Homo sapiens) (UniProt P05091); assay: qHTS for Inhibitors of the Aldehyde Dehydrogenase Family (ALDH2) Primary screen (AID 2061308); settings: ALDH2 enzyme inhibition qHTS, 1536-well; series mostly up to 56 µM;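 further: plate controls were vehicle for no effect and reference inhibitor for full effect; nearly all actives have a fitted effect of over 55% in size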
[3] = molecular target: Retinaldehyde dehydrogenase 3 (Homo sapiens) (UniProt P47895); assay: qHTS for Inhibitors of the Aldehyde Dehydrogenase Family (ALDH1A3) Primary screen (AID 2061315); settings: ALDH inhibition qHTS; series mostly up to 56 µM;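 further: plate controls were DMSO vehicle for no effect and reference inhibitor for full effect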

Chain of Cellular tumor antigen p53 (Homo sapiens) (P04637 whole entry, looked up): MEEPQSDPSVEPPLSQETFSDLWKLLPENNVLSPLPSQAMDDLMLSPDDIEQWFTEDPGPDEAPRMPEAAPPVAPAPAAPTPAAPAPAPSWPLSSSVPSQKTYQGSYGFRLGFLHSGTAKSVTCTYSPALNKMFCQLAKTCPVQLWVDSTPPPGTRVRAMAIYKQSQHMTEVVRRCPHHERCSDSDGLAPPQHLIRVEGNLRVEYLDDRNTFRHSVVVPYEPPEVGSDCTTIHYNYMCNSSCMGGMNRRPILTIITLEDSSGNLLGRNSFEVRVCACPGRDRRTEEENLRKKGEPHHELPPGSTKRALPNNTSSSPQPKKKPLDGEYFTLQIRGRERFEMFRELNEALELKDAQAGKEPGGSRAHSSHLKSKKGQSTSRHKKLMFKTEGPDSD

CC(CCC1(O)OC2CC3C4CCC5CC(O[C@@H]6O[C@H](CO)[C@@H](O)[C@H](O)[C@H]6O[C@@H]6OC[C@@H](O)[C@H](O)[C@H]6O)C(O)CC5(C)C4CCC3(C)C2C1C)CO[C@@H]1O[C@H](CO)[C@@H](O)[C@H](O)[C@H]1O (stereo not given in full)
inactive: activation [1] -5.36% | Potency [2] | Potency [3]

CCC(CCO[C@@H]1O[C@H](CO[C@H]2OC[C@](O)(CO)[C@H]2O)[C@@H](O)[C@H](O)[C@H]1O)C(C)(C)O (stereo not given in full)
inactive: activation [1] -6.87% | Potency [2] | Potency [3]

CC1(C)C2CC=C(COC3OC(COC4OCC(O)(CO)C4O)C(O)C(O)C3O)C1C2 (stereo not given)
inactive: activation [1] 18.3% | Potency [2] | Potency [3]

CC1NC(=O)CCCNC(=O)C(Cc2c[nH]c3ccccc23)NC(=O)C(C)NC(=O)C(C(C)C)NC(=O)C(C(C)c2ccccc2)NC(=O)C(C(C)C)NC1=O (stereo not drawn) (cyclo([GABA]AV[ξPhe(βξ-Me)]VAW); configuration not given here)
inactive: activation [1] 6.11% | Potency [2] | Potency [3]

CC(=O)N[C@H](Cc1ccc2ccccc2c1)C(=O)N[C@H](Cc1ccc(Cl)cc1)C(=O)N[C@H](Cc1cccnc1)C(=O)N[C@@H](CO)C(=O)N[C@@H](Cc1ccc(O)cc1)C(=O)N[C@H](CCCNC(N)=O)C(=O)N[C@@H](CC(C)C)C(=O)N[C@@H](CCCN=C(N)N)C(=O)N1CCC[C@H]1C(=O)N[C@H](C)C(N)=O (Ac-[d2Nal][dPhe(4-Cl)][d3Pal]SY[dCit]LRP[dA]-NH2)
inactive: activation [1] 13% | Potency [2] | Potency [3]
